Many of the other results were omitted from the sample, so hits are more common in it than they were.
KDM4E inh: blocks human JMJD2E demethylase activity; JMJD2E catalytic domain, FDH-coupled NADH fluorescence (FDH is formaldehyde dehydrogenase); Potency, µM (series often up to 57.1 µM), most hits filed as inhibitors; 1.6% of 230,000 active; active = well fitted inhibition curve with a large enough effect, not every such curve was filed as active; inconclusive = small, poorly fitted or top-dose-only effect, or another doubt; inactive = no such curve, though single readings can be large or run the other way; also: nearly all actives have a fitted effect of over 50% in size
RECQ1 helicase: RECQ1 (human) helicase inhibition | P46063 | RECQ1 DNA unwinding, red fluorescence kinetic read | Potency, µM (top dose mostly 57.3 µM), actives largely listed as inhibitors | 0.54% of 240,000 active | AID 2549; also: nearly all actives have a fitted effect of over 30% in size
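50 nM RECQ1T1 preincubated 15 min with compound in Tris pH 8.0 buffer with MgCl2, DTT, Tween-20 and 2.5 ug/ml poly(dI-dC); started with 200 nM TAMRA/BHQ-2 forked duplex and 2 mM ATP. Unwinding read as fluorescence (525/598 nm), two reads 2 h apart.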
BLM inh-1: Bloom syndrome helicase (human) inhibition | P54132 | recombinant BLM DNA unwinding, fluorescence dequenching | Potency, µM (series often up to 56.1 µM), actives largely listed as inhibitors | 0.2% of 350,000 active | AID 2528; also: nearly all actives have a fitted effect of over 35% in size
Target sequence (P54132 whole entry, looked up): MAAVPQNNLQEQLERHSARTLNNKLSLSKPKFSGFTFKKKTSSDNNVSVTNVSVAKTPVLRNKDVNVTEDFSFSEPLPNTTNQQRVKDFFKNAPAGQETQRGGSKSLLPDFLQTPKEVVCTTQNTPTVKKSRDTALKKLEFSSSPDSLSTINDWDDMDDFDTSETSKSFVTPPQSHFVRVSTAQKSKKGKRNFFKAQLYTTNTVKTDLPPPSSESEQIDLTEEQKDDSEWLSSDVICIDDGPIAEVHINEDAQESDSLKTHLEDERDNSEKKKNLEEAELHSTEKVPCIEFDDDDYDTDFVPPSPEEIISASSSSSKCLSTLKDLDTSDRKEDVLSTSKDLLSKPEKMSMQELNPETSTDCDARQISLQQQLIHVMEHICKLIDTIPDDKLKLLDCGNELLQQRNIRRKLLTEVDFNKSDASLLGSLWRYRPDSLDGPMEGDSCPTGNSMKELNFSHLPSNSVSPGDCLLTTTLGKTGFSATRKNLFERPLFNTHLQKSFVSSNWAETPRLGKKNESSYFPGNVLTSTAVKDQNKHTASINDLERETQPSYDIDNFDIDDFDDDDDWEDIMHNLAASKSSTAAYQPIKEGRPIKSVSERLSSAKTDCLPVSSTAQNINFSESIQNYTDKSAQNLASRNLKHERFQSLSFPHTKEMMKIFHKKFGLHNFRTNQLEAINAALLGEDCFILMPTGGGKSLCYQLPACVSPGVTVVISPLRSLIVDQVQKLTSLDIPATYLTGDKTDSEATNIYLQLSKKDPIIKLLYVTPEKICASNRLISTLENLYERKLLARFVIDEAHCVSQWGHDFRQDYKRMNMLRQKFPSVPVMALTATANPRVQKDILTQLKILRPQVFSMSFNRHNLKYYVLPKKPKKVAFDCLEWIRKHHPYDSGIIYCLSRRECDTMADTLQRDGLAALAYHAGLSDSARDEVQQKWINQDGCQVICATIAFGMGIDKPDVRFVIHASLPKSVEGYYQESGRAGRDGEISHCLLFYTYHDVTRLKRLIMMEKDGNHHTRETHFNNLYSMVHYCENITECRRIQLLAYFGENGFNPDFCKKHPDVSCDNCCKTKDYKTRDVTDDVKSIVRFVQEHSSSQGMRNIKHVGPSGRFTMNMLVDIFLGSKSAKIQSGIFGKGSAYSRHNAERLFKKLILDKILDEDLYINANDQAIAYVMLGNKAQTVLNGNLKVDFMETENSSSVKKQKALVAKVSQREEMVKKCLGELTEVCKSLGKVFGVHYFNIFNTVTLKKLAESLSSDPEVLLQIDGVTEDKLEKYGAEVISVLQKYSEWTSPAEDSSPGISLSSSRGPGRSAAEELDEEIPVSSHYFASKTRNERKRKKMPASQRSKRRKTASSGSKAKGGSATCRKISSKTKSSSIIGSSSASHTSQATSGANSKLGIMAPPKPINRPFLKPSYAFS
L3MBTL1 inh: inhibitors of human L3MBTL1; AlphaScreen L3MBTL1–H3K9me1 peptide binding; Potency, µM (highest dose often 57.1 µM), actives largely listed as inhibitors; 0.66% of 230,000 active; AID 485360; also: nearly all actives have a fitted effect of over 60% in size
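L3MBTL1 50 nM + b-AHA-H3(1-15)K9me1 75 nM, 30 min RT; compound added, 30 min RT; streptavidin donor/Ni-chelate acceptor beads 10 ug/mL each final, 30 min RT dark; AlphaScreen read.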
APEX1 inh: blocks human APE1 abasic DNA cleavage; P27695; recombinant APE1, TAMRA/BHQ-2 abasic DNA cleavage fluorescence; Potency, µM (doses to about 65.8 µM), actives largely listed as inhibitors; 0.35% of 350,000 active; also: nearly all actives have a fitted effect of over 55% in size
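Measures dequenching upon AP-site incision of a 5'-TAMRA/3'-BHQ-2 THF-containing duplex, 50 nM; human APE1 0.75 nM after 15 min room-temperature exposure to compound; kinetic three-point read at one-minute spacing.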
KAT2A inh: GCN5L2 (KAT2A) acetyltransferase inhibition. Q92830. GCN5L2 HAT assay, ThioGlo1 CoA-SH fluorescence. Potency, µM (top dose mostly 58.9 µM), actives largely listed as inhibitors. 0.21% of 390,000 active
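Preincubate 20nM GCN5L2 with compound 15 min, RT → add 50uM ThioGlo1 + 75uM H3(1-25) + 70uM acetyl-CoA → read fluorescence 0 and 20 min. Primary qHTS; fluorescent artifacts likely.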
BLM inh-2: BLM (human) helicase inhibition, confirmation | shares compounds with BLM inh-1 | BLM DNA unwinding, fluorescence quenching, biochemical | Potency, µM, most hits filed as inhibitors | 40% of 220 active;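 also: strand separation dequenches TAMRA so unwinding raises red fluorescence; series mostly up to about 69 µM; nearly all actives have a fitted effect of over 45% in size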
Numbers stand for hits; - = inactive; ? = inconclusive; . = no result given; [ ] = another dose, or the depositor's remark. Unless noted, calls follow the shape of the dose curve; as a rule, active = well fitted curve in the direction sought with a large enough effect; inconclusive = small, poorly fitted or top-dose-only effect, or another doubt; inactive = no such curve, though single readings can be large; an effect the other way counts as inactive or inconclusive.

SMILES | KDM4E inh | RECQ1 helicase | BLM inh-1 | L3MBTL1 inh | APEX1 inh | KAT2A inh | BLM inh-2
CCOc1ccc(CC(=O)NCc2ccc3c(c2)CCN3C(=O)c2ccccc2)cc1OCC | . | . | - | . | . | - | .
O=c1c(-c2cccc(Cl)c2)nc2cncnc2n1C1CC1 | . | - | - | . | - | - | .
Cc1ccc(C(=O)CC(=O)c2ccc(C(C)(C)C)cc2)cc1 | - | - | - | - | - | - | .
S=C(Nc1ccc2nsnc2c1)NC1CCCCC1 | - | - | 13µM | - | - | - | -
CN(C)Cc1cc(C(C)(C)C)cc(C(C)(C)C)c1O | - | - | - | - | - | - | .
C=CC[C@@H]1C=C[C@@H](O/N=C2/[C@H]3O[C@@H]3[C@@H](O)[C@H]3[C@H]2CCn2c(=O)n(-c4ccccc4)c(=O)n23)[C@@H](CO)O1 | . | -[11.5 µM] | -[12.4 µM] | . | -[12.4 µM] | . | .
COc1ccccc1-n1c(SCC(=O)N2CCCCC2)nnc1-c1ccccc1O | - | - | - | - | - | - | .
Cc1nc(-c2ccc(C(=O)Nc3cc(S(N)(=O)=O)ccc3C)cc2)cs1 | . | . | 7.1µM | - | - | - | 6.5µM
COC(=O)c1c(NC(=O)COC(=O)c2ccc(NC(=O)CC#N)cc2)sc2c1CCCCC2 | 5µM | - | 32µM | ? | - | - | ?
COc1ccccc1CNc1ccc(C(=O)O)cc1 | - | - | - | . | - | - | .
COc1ccccc1N1CCN(CCN2C(=O)C3CCCN3C2=O)CC1 (centres undefined) | . | . | - | -[2.29 µM] | - | - | .
CN(Cc1ccccc1)C(=O)c1ccco1 | - | - | - | - | - | - | .
O=C(Nc1cccc(-c2nc3cccnc3s2)c1)C1c2ccccc2Oc2ccccc21 | - | - | 10µM | - | ? | - | 13µM
O=C(CCl)Nc1ccccc1Sc1ccccc1 | - | - | 8.9µM | . | - | - | 13µM
COc1ccc(CNc2nc(-c3ccc(C(=O)N(C)C)cc3)nc3ccccc23)c(OC)c1 | ? | - | - | . | - | - | .
Cc1ccc(C=C2C(=O)c3ccccc3C2=O)o1 | - | - | - | ? | ? | - | .
CC(=O)Oc1ccc2c(c1)Oc1cc(OC(C)=O)ccc1C21OC(=O)c2ccccc21 | - | - | - | - | - | - | .
Cc1nc(Oc2ccccc2C)c2oc3ccccc3c2n1 | . | . | - | . | . | - | .
O=C(COC(=O)C1CC(=O)N(Cc2ccco2)C1)c1ccc(OC(=O)c2ccco2)cc1 (centres undefined) | - | - | 16µM | 18µM | - | ? | ?
CSc1nc(N(C)CCO)c2sc3nc(-c4ccco4)c4c(c3c2n1)CCC4 | ? | ? | 20µM | ? | - | ? | ?
COc1ccc(O[C@H]2C=C[C@@H](c3ccccc3)O[C@H]2COC(=O)N2CCCCC2)cc1 | . | -[11.5 µM] | -[12.4 µM] | . | -[12.4 µM] | . | .
CC(C)N(C(=O)Nc1ccc2nsnc2c1)C(C)C | - | - | 5.6µM | - | - | - | ?
COc1ccc(C2C(C#N)=C(N)Oc3c2oc(CO)cc3=O)cc1 (centres undefined) | ? | - | - | . | - | - | .
Cc1ccc(S(=O)(=O)c2cc(Nc3ccccc3)ccc2O)cc1 | . | . | . | ? | - | - | .
O=C(CSc1nc(O)cc(=O)[nH]1)Nc1ccc2c(c1)CCC2 | - | - | 22µM | - | - | - | -
CN(C)c1ccc(-c2nc(NCc3cccnc3)c3ccccc3n2)cc1 | ? | ? | 16µM | . | - | - | 23µM
Cc1ccc(S(=O)(=O)Nc2ccc(N3CCOCC3)nc2)cc1 | - | - | - | - | - | - | .
COc1ccccc1-n1cnc2c(c1=O)c1nc3ccccc3nc1n2-c1ccc(C)cc1 | - | - | 10µM | - | - | ? | -
O=C(c1ccccc1)N1N=C(C(F)(F)F)CC1(O)c1ccccc1 (centres undefined) | . | . | - | - | - | - | .
O=C(Cn1cc(F)c(=O)[nH]c1=O)NCCO | - | - | - | - | - | - | .

Assay outcomes from PubChem.
